Mdm2-MdmX inh = inhibitors of human Mdm2/MdmX interaction; O15151+Q00987; SaOS-2 split-luciferase Mdm2/MdmX complementation, luminescence; inhibition, % at 8 µM; hit rate 3% among 330,000; AID 485346;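 active = inhibition of at least 50% at 8 µM in the primary screen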
Target sequence (O15151 whole entry, looked up): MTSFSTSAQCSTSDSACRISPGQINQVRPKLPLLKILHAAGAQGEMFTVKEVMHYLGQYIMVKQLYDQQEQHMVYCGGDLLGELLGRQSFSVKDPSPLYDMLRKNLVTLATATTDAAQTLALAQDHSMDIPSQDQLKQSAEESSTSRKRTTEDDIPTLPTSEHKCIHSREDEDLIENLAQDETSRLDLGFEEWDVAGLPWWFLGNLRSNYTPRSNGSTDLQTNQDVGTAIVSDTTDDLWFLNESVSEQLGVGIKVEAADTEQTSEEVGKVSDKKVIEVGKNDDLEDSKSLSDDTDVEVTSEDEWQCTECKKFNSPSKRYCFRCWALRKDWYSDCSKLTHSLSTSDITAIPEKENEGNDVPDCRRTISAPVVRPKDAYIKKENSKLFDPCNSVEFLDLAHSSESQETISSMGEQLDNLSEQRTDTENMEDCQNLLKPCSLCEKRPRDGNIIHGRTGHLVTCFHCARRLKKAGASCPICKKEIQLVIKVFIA
Target sequence (Q00987 whole entry, looked up): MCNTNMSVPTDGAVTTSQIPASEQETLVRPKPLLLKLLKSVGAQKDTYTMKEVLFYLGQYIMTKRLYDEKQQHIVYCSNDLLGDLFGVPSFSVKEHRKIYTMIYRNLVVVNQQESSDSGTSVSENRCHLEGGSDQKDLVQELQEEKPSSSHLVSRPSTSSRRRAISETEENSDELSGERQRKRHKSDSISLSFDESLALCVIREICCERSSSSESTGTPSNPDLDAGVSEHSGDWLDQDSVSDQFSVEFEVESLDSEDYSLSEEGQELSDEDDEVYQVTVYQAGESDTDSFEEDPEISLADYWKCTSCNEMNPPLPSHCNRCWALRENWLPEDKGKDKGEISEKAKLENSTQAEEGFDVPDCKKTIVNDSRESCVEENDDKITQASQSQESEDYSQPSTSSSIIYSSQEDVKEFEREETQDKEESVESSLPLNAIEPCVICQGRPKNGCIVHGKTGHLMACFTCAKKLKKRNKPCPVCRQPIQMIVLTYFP
Jurkat NFkB inh = inhibitors of the PMA/ionomycin-induced NF-kB reporter in Jurkat cells | PMA/ionomycin-induced NF-kB luciferase reporter, luminescence | hit rate 0.53% among 330,000 | inhibition, % at 4 µM; in the data active = inhibition above about 50%
Gli-Sufu block = antagonists of Gli-Sufu signaling; Sufu-KO-LIGHT fibroblasts, Gli luciferase reporter luminescence; inhibition, % at 5 µM; hit rate 0.74% among 340,000; AID 588413;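 active = inhibition above about 55%, limit read from the data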;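 note: 0% = DMSO-treated cells and 100% = wells with medium but no cells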
Beta cell apopt = beta cell apoptosis inhibition. AID 435005. INS-1E cytokine-induced death, ATP luminescence, 48 h; percent of positive-control rescue, neutral wells zero. protection from apoptosis, % (test concentration not listed). hit rate 0.8% among 300,000;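 active = Every replicate reaches about 75%, or at least half do and their mean reaches it too, limit read from the data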;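 note: 0% = cytokine-treated negative control wells and 100% = positive control rescue; higher means more ATP so stronger rescue from cytokine killing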
697 NFkB inh = lowers PMA/ionomycin-induced NF-kB signal in 697 B cells; 697 B-cell NF-kB luciferase reporter, 16 h; inhibition, % at 4 µM; hit rate 0.33% among 330,000; AID 435022; in the data active = inhibition above about 35%
CSC inhib = blocks cancer stem cells; cancer stem cell-like cells viability, luminescence; inhibition, % at 7.5 µM; hit rate 1.1% among 300,000; AID 2717; in the data active = inhibition above about 75%; tested in HMLE shEcad cells
Starred values were filed as active, the others as inactive; ? = inconclusive; / = no result shown. Most compounds without a hit are left out; they make up all but 4.5% or so of the library.

SMILES	Mdm2-MdmX inh	Jurkat NFkB inh	Gli-Sufu block	Beta cell apopt	697 NFkB inh	CSC inhib
O=C1C=C(Nc2ccc(F)cc2)c2ccccc2C1=O	44.3	15.9	1.8	106.1*	10.5	112.4*
Cc1cc(C)c(Nc2cc(S(=O)(=O)O)c(N)c3c2C(=O)c2ccccc2C3=O)c(C)c1	/	/	9.2	15.6	/	93.8*
COc1ccc(NS(=O)(=O)c2cc(NC(=O)C(CC(C)C)NC(N)=O)ccc2N2CCOCC2)cc1 (centres undefined)	/	/	-1.1	/	/	/
C=CCn1c(O)c(N=O)c2ccccc21	0.6	11.2	10.3	-3.5	6.2	-6.7
COC(=O)c1ccccc1NC(=O)CN1C(=O)c2ccccc2C1=O	15.2	-1.7	3.7	-6.5	12.0	-3.4
O=C(O)CSc1nnc2c(n1)[nH]c1ccccc12	-30.4	-38.6	4.0	-0.6	-22.3	-11.0
CCC(C)NS(=O)(=O)c1ccc(NC(=O)c2cccs2)cc1 (centres undefined)	18.1	3.3	2.4	6.2	3.4	-16.7
CCSc1nnc(NC(=O)/C=C/c2ccc3c(c2)OCO3)s1	-0.8	-14.7	/	-2.6	14.0	43.7
Cc1cc(/C=N/NC(=O)c2ccncc2)c(C)n1-c1ccccc1	-6.6	-2.8	-16.2	-2.2	-24.5	10.1
O=C(CCN1C(=O)/C(=C\C=C\c2ccccc2)SC1=S)Nc1cccc(C(=O)O)c1	-35.7	-11.2	-0.7	-15.8	-146.2	20.2
CCOc1ccccc1CNCCNC(=O)c1nonc1N	2.2	8.9	-2.1	-3.7	11.6	-3.2
COc1cccc2sc3cc(C#CC4(O)CCCCC4)ccc3c(=O)c12	0.0	-10.7	13.1	9.2	-136.0	?
COc1cccc(Nc2nc(-c3ccccc3)nc3ccccc23)c1	16.9	8.7	10.0	8.3	32.8	91.5*
O=C(Nc1ccc(N2CCN(Cc3ccccc3Cl)CC2)cc1)c1cccnc1	24.4	-1.5	19.7	78.2*	-1.9	15.4
Cc1nnc(NC(=O)Nc2cccc(Cl)c2)s1	15.6	-34.7	-44.1	-10.0	-53.6	13.3
COc1cccc(NC(=O)N2CCCC2C(=O)NC2CCCC2)c1 (centres undefined)	1.4	4.7	-8.0	-2.1	11.0	-4.6
Cc1ccc(NC(=S)N/N=C/c2c(Cl)cccc2Cl)c(C)c1	35.6	45.7	17.6	41.5	4.9	101.2*
CC[C@@H](C(=O)[C@@H](C)[C@@H](O)[C@H](C)[C@@H]1O[C@@H]([C@@H](CC)C(=O)O)CC[C@@H]1C)[C@H]1O[C@]2(C=C[C@@H](O)[C@]3(CC[C@@](C)([C@H]4CC[C@](O)(CC)[C@H](C)O4)O3)O2)[C@H](C)C[C@@H]1C	/	/	90.3*	/	/	/
CC(=NNC(=S)N1CCN(C2CCCCCC2)CC1)c1ccccn1	/	/	65.0*	/	/	/
COc1cccc(OC)c1C(=O)Nc1ccccc1C(=O)N1CCCCCC1	-0.9	4.5	24.9	-10.7	-5.7	-3.6
Clc1ccc(CSc2nnc(-c3cccnc3)n2Cc2ccco2)c(Cl)c1	-15.9	-1.7	12.2	-12.3	-29.3	85.9*
CCO[C@H]1OC(C(=O)N2CCN(Cc3ccc4c(c3)OCO4)CC2)=C[C@@H](c2csc3ccccc23)[C@@H]1CCCO	33.4	19.4	33.4	85.2*	3.1	20.9
c1ccc2c(c1)Nc1cc3ccccc3cc1S2	-28.4	-27.2	-31.7	-5.3	-21.4	-15.0
C/C(=N\Nc1cc(C(F)(F)F)ccc1Cl)c1ccccc1O	1.7	-26.8	13.4	13.6	-28.0	77.2*
Cc1ccc(C2=CC(c3ccc(N(C)C)cc3)n3nnnc3N2)cc1 (centres undefined)	-22.3	4.6	-6.7	108.3*	-10.2	1.3
SMILES	Mdm2-MdmX inh	Jurkat NFkB inh	Gli-Sufu block	Beta cell apopt	697 NFkB inh	CSC inhib
COC(=O)c1sc2nc(N3CCCCC3)c3c(c2c1N)CCCC3	6.9	-14.5	-16.5	6.1	-13.9	84.5*
CC(C)c1cc(-c2cc(-c3ccccc3)on2)nc(NC2CCCC2)n1	8.6	-10.2	-3.8	7.4	13.6	85.0*
Cc1ccc(-c2nc(N/N=C/c3cccnc3)c3ccccc3n2)cc1	-50.1	-100.0	-71.9	75.6*	-104.4	41.1
O=C1C(Nc2ccccc2)=C(N2CCCCC2)C(=O)c2ccccc21	42.1	-7.6	-15.4	82.5*	12.2	4.4
Cc1nc(NC(=O)COC(=O)c2cccs2)c(Cl)cc1Cl	-5.9	-2.4	-8.3	/	-40.7	/
COC(=O)C[C@](O)(CCCC(C)(C)O)C(=O)O[C@@H]1C(OC)=C[C@]23CCCN2CCc2cc4c(cc2[C@H]13)OCO4	/	/	/	77.9*	/	98.3*
O=C(NCC1CCCCC1)c1cc2ccccc2cc1O	-16.6	-36.8	-10.5	-6.7	-16.0	83.3*
CC(C)(C)[C@@H]1CCC(=O)N(CC[C@H](Sc2ccccc2)c2ccccc2)CC1	28.6	-15.0	0.9	25.0	10.1	104.4*
COc1cc(OC)cc(C(=O)OC/C(O)=C(\C#N)c2nc3ccccc3[nH]2)c1	1.6	8.5	2.6	101.1*	18.5	37.1
Cc1ccc(C)c(S(=O)(=O)NCc2ccncc2)c1	12.5	14.8	20.0	8.9	-43.6	10.2
O=C(NC1CCCCC1)C1CCCN(S(=O)(=O)c2ccc(F)cc2)C1 (centres undefined)	11.0	-24.0	-13.9	-3.1	9.0	0.0
COc1ccc(NC(=O)CN(C)C(=O)c2cc(-c3ccc(Cl)cc3)nc3ccccc23)cc1	30.2	8.3	6.5	2.2	26.8	36.4
CCOC(=O)C1(C(N)=O)OC1(c1ccc(Cl)cc1)c1ccccc1Cl (centres undefined)	/	/	1.1	/	/	/
CN(C)CCNc1nc2sc3c(c2c(=O)n1-c1ccccc1)CCCCC3	10.2	2.9	5.6	-9.2	-11.7	75.1*
CCSc1ccc(NC(=O)c2cccnc2)cc1	-22.4	-17.3	1.6	103.8*	-41.8	-4.6
CCOC(=O)c1cnc(SCc2ccc(C(C)(C)C)cc2)nc1N	-20.3	-3.1	6.5	1.3	-32.8	59.4
Cc1ccc(S(=O)(=O)Cc2cc(F)c([N+](=O)[O-])cc2[N+](=O)[O-])cc1	2.9	-28.8	-0.9	/	-29.2	102.2*
C[C@H]1[C@H](C)CC[C@]2(C)CC[C@]3(C)C(=CC(=O)C4[C@@]5(C)CC[C@H](O)C(C)(C)C5CC[C@]43C)[C@H]12 (some centres undefined)	-2.3	-5.7	-36.5	4.6	14.6	98.2*
Cc1cccn2c(Nc3ccccc3)c(-c3ccccn3)nc12	-4.5	4.1	9.0	78.2*	-12.7	-6.4
Oc1ccc(Nc2nc(-c3ccc4ccccc4c3)cs2)cc1	-87.8	-42.7	/	84.4*	9.0	134.1*
CCCC(=O)Nc1ccc2c(c1)c1ccccc1n2CC	31.4	-26.8	3.1	0.5	2.4	-4.1
COC(=O)c1ccc(C)c(NS(=O)(=O)c2ccc(C)c([N+](=O)[O-])c2)c1	-13.0	6.9	1.2	-0.4	10.6	14.6
O=C1C=C(C2OC(CO)C(O)C2O)C(=O)N1 (centres undefined)	/	/	11.3	/	/	/
O=c1ccc(C(F)(F)F)cn1Cc1cc(=O)n2ccsc2n1	-24.2	10.4	-10.5	-1.6	12.8	-0.4
Nc1cc2c(cc1Br)-c1ccc(F)cc1C2O (centres undefined)	/	/	-29.6	/	/	/

Compound activity as filed in PubChem BioAssay.
